CYP2C9 inhib: inhibitors of human CYP2C9 | P11712 | CYP2C9 Supersomes, luciferin-H conversion, luminescence | inhibition, % at 5 µM | 96,000 tested, 20% active | AID 777;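 active = blocking of liver enzyme CYP2C9 beyond about 50% at 5 µM, limit read from the data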
Target sequence (P11712 whole entry, looked up): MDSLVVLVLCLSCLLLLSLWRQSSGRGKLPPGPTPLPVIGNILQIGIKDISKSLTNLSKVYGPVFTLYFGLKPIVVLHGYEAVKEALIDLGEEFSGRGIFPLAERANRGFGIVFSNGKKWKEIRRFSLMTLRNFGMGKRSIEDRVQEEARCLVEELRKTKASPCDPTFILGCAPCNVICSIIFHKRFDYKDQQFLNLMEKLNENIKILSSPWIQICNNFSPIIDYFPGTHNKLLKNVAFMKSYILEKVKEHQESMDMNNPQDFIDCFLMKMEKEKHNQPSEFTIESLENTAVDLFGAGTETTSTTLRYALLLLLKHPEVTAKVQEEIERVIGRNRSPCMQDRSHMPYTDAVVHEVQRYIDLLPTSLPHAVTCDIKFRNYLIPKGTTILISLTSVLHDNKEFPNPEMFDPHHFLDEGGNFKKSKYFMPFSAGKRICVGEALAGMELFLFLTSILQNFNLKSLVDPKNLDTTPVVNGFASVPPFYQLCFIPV
CYP2C9 activ: activators of human CYP2C9. P11712. recombinant CYP2C9, luciferin-H conversion, luminescence; stronger effect = higher value; factor 1 = untreated enzyme, 0 = blocked. activation factor at 5 µM. 96,000 tested, 1.4% active. AID 1024;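 active = activation factor of 2 or more for CYP2C9 at a 5 µM dose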;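 also: 0 = sulfaphenazole-blocked wells and 1 = vehicle-only wells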
PostGolgi yeast: growth inhibition of a yeast mutant, post-Golgi transport screen | inhibition, % at 10 µM | 98,000 tested, 0.9% active | post-Golgi transport phenotypic cell assay | AID 739;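 also: yeast cells grown in 1536-well plates; yeast grown about 18 h at 30C before absorbance read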
CYP2C19 activ: activators of human cytochrome P450 2C19; recombinant CYP2C19, luciferin-H EGE luminescence; stronger effect = higher value; 0 = fully inhibited enzyme, 1 = untreated enzyme; activation factor at 5 µM; 96,000 tested, under 10 active;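 active = activation factor of at least 2 at 5 µM in the primary screen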;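 also: 0 = wells with 2.5 mM tranylcypromine and 1 = vehicle-only wells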
CYP2C19 inh: blocks human cytochrome P450 2C19; inhibition, % at 5 µM; AID 778; CYP2C19 Supersomes, luciferin-H EGE luminescence, 30 min; 96,000 tested, 21% active;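 active = CYP2C19 inhibition above a set limit at 5 µM in the primary screen, cut at about 50% in these data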;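 also: plate controls were negative control wells for no effect and 2.5 mM tranylcypromine positive control for full effect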
PostGolgi ctrl: inhibits growth of the yeast control strain; efflux-deficient yeast background strain, growth absorbance A615, 16 h; inhibition, % at 10 µM; 98,000 tested, 5% active; AID 738
* hit, by the source's call; . = not tested or not shown. Shown are actives, neighbours in structure and some others; about 32% of the full set was active somewhere. Rule as the data show it, unless noted: active = inhibition above about 30%; inactive = the rest.

SMILES	CYP2C9 inhib	CYP2C9 activ	PostGolgi yeast	CYP2C19 activ	CYP2C19 inh	PostGolgi ctrl
Cc1ccc(NC(=O)c2cccc(OCc3c(C)noc3C)c2)c(C)c1	88*	0.1	7	0.2	81*	11
COc1cccc(NC(=O)CSc2nc(C)cs2)c1	24	0.8	1	0.2	82*	2
CCOC(=O)CSc1nnc(CNC(=O)c2ccc(OC)c(OC)c2)n1C	-19	1.2	3	1.2	-20	-10
Cc1nc(NC2=NCN(Cc3cccnc3)CN2)nc2c(C)cccc12	-15	1.2	.	1.1	-11	.
COC(CNC(=O)c1cc(C)nn1-c1ccccc1)OC	7	0.9	-5	0.9	6	18
CN1/C(=C/C(=O)c2nc(S(C)(=O)=O)ncc2Cl)C(C)(C)c2ccccc21	32	0.7	16	0.9	9	60*
CC(C)c1nc2oc3c(NCC4CCCO4)ncnc3c2c2c1COC(C)(C)C2 (stereo not drawn)	20	0.8	13	0.9	8	35*
COCCNC(=O)CN(CCc1ccccc1)S(=O)(=O)c1ccc(OC)cc1	-12	1.1	-3	0.4	60*	4
CCOC(=O)c1[nH]c(C)c(/C(O)=C2\C(=O)C(=O)N(CCN(C)C)C2c2ccncc2)c1C (stereo not drawn)	21	0.8	2	1	-5	-2
CC1=C(C)NC(=S)SC1	-9	1.1	-1	1.1	-6	-3
C(#Cc1ccccc1)CN1CCN(c2ccccn2)CC1	76*	0.2	25	0	98*	-1
Cc1onc(-c2ccccc2)c1C(=O)n1cccn1	7	0.9	4	0.6	41	-4
Cc1cc2nc(C)n(CCCNC(=O)Nc3cccc4ccccc34)c2cc1C	57*	0.4	-2	0.5	46	3
COc1cccc2cc(/C(C)=N/Nc3nc(-c4cc(C)ccc4C)cs3)c(=O)oc12	19	0.8	15	1.2	-18	9
CCOc1cc(S(=O)(=O)NC2CCCCC2)ccc1F	60*	0.4	-3	0.2	80*	10
COc1ccc(C2C(C(=O)N3CCCC3)CC(=O)N2c2ccc(OC)cc2)cc1 (stereo not drawn)	5	1	0	0.9	10	38*
O=C(c1cccn2c(=O)c3ccc(Cl)cc3nc12)N1CCN(Cc2ccc3c(c2)OCO3)CC1	70*	0.3	3	0.8	19	17
N#Cc1cc2c(nc1SCc1cccc(Cl)c1)CCCCC2	10	0.9	-2	0.9	15	-2
Clc1ccc(Oc2cccc(/C=N/n3cnnc3)c2)cc1	66*	0.3	4	0.1	91*	22
Brc1ccc(Nc2nc3ccccc3n3nnnc23)cc1	16	0.8	-13	1	4	3
COC(=O)C1=C(C)N(C)C(C)=C(C(=O)OC)C1c1ccsc1	91*	0.1	15	0.3	68*	14
O=S(=O)(Nc1nc2ccccc2[nH]1)c1ccccc1	14	0.9	-3	0.6	42	-3
CCCCOc1ccccc1NC(=O)c1ccc(=O)[nH]c1	-9	1.1	2	1.1	-7	9
N#CC1=C(N)Oc2c(ccc3ccccc23)C1c1ccsc1 (stereo not drawn)	39	0.6	-2	0.7	33	49*
O=C(Nc1sc2c(c1C(=O)O)CCC2)c1ccco1	53*	0.5	-1	0.4	62*	4
OC1CCN(Cc2cccc(Oc3ccccc3)c2)CC1	2	1	-8	0.9	11	6
O=C(CSc1nc2ccccc2c(=O)n1NC(=O)Cc1ccccc1)NCc1ccccc1Cl	94*	0.1	12	0.1	90*	7
CC1C(C(=O)Nc2ccccc2)CCCC1(C)C(=O)O (stereo not drawn)	10	0.9	-4	1	-5	3
CCCOc1ccccc1C1C(C(=O)OC)=CN(C(C)C)C=C1C(=O)OC	87*	0.1	1	0.1	89*	16
CCOCCCNC(=O)c1ccc(CS(=O)(=O)Cc2cccc(C)c2)o1	7	0.9	-11	0.8	23	33*

From PubChem
